Experimental data as given in PMC4336329 (PLoS ONE, 2015).
In all, about 310,000 compounds went through this assay and about 14,000 (4.5%) showed an effect of 50% or more. The effect is printed as a negative number. Many of the other results were omitted from the sample, so strong results are more common in it than they were.

What follows are compounds tested against human ether-à-go-go-related gene (hERG) potassium channel (human, UniProt Q12809) (assay: primary screen, population patch clamp on CHO cells stably expressing hERG; higher = less effect of the substance).
human ether-à-go-go-related gene (hERG) potassium channel, sequence (Q12809 whole entry, looked up): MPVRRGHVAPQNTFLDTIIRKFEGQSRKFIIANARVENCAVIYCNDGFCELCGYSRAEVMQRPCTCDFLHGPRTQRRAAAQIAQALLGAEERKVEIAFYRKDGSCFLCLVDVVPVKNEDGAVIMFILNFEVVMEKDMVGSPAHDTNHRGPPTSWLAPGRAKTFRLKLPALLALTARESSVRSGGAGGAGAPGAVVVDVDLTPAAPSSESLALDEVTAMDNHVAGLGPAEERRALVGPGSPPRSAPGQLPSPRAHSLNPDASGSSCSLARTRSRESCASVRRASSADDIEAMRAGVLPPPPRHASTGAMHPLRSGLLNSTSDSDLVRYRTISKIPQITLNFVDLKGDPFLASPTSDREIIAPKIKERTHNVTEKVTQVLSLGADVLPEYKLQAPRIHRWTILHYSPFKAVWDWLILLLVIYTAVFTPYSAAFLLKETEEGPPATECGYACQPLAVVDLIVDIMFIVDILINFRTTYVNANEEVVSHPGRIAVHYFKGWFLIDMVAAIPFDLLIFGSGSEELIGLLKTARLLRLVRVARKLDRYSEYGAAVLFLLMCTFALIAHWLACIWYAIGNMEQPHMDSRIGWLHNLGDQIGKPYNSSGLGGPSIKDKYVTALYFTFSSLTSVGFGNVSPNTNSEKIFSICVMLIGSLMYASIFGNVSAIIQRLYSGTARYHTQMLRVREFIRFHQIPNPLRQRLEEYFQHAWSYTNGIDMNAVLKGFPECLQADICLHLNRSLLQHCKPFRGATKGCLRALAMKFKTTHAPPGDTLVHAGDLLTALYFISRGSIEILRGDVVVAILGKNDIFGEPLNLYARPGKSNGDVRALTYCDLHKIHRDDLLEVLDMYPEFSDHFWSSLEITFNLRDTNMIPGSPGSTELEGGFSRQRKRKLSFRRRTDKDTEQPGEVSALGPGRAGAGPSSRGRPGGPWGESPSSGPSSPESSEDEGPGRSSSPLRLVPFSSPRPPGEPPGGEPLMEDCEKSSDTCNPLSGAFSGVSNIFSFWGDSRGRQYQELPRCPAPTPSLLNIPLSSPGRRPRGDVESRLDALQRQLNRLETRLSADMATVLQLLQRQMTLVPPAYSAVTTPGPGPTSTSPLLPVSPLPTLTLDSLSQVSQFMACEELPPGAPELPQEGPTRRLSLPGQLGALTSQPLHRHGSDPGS
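Also: peak tail current of the secondary pulse compared with the same well before compound.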

Going from O=[N+]([O-])c1c(Nc2ccc(O)cc2)cc(Cl)c2nonc12 to O=[N+]([O-])c1cc([N+](=O)[O-])c2nonc2c1Nc1ccc(O)cc1, the “hERG current change (%, negative = inhibition) at 10uM” value falls from -26.1% to -56.9%.

Going from O=[N+]([O-])c1cc([N+](=O)[O-])c2nonc2c1Nc1ccccc1O to COc1ccccc1NC(=O)CCS(=O)(=O)c1cc2c(cc1Cl)NC(=O)CO2, the “hERG current change (%, negative = inhibition) at 10uM” value falls from 10.3% to 1.94%.

Compared with CCC1CCCCN1C(=O)COC(=O)CN(C)S(=O)(=O)c1ccc(NC(C)=O)cc1 (stereo not shown), Cc1ccc(NC(=O)C(C)OC(=O)CCNS(=O)(=O)c2ccc(C)cc2)cc1 (stereo not shown) is lower in “hERG current change (%, negative = inhibition) at 10uM” value: 7.22% for the first, -16.5% for the second.

Compared with Cc1c(-c2cccc(NC(=O)c3ccco3)c2)nc2ncccn12, CCOC(=O)c1cnc2cc(C)nn2c1-c1ccccc1 is higher in “hERG current change (%, negative = inhibition) at 10uM” value: -13.3% for the first, 3.92% for the second.

First: Cc1ccc(NC(=O)c2nsc(Cl)c2Cl)cc1
Second: O=C(CCN1CCCCC1)Nc1ccc(Br)cc1
The “hERG current change (%, negative = inhibition) at 10uM” value of the first is higher: 5.34% for the first, -37.9% for the second.

First: CCCOc1ccccc1-c1nc2n[nH]nc2c(=O)[nH]1
Second: CCCOc1ccccc1-c1nc2c([nH]1)c(=O)[nH]c(=O)n2C
The “hERG current change (%, negative = inhibition) at 10uM” value of the first is lower: -56.3% for the first, 8.5% for the second.

Going from CCCc1nn(C)c2c(=O)[nH]c(-c3ccccc3OCC)nc12 to COc1cc(/C=C/c2nc3ccccc3c(=O)[nH]2)cc(Br)c1O, the “hERG current change (%, negative = inhibition) at 10uM” value rises from 7.87% to 30.6%.

Going from O=C(CCN1CCCCC1)N/N=C/c1ccc(Br)cc1 to O=C(CN1CCCCC1)N/N=C/c1ccc(Cl)cc1, the “hERG current change (%, negative = inhibition) at 10uM” value rises from -77.8% to -66.9%.

Going from O=C(CN1CCCCCC1)N/N=C/c1ccc2ccccc2c1 to O=C(CN1CCCCCC1)N/N=C/c1cccc(Cl)c1, the “hERG current change (%, negative = inhibition) at 10uM” value rises from -64.6% to -37.5%.

Compared with CCOc1ccc(/C=N/NC2=NCCCCC2)cc1, COc1ccc(/C=N/NC2=NCCCCC2)cc1 is higher in “hERG current change (%, negative = inhibition) at 10uM” value: -69.3% for the first, -43.7% for the second.

Going from O=C(CN1CCCCCCC1)N/N=C/c1ccc(F)c(F)c1 to Cc1cccc(/C=N/NC(=O)CN2CCCCCCC2)c1, the “hERG current change (%, negative = inhibition) at 10uM” value falls from -33.7% to -45.9%.

Compared with CCCOc1ccc(/C=N/NC(=O)CN2CCCCC2)cc1, CCOc1ccc(/C=N/NC(=O)CN2CCCCCCC2)cc1 is lower in “hERG current change (%, negative = inhibition) at 10uM” value: -49.7% for the first, -63% for the second.

Compared with Oc1ccc(/C=N/NC2=NCCCCC2)cc1, O=C(CN1CCCCCC1)N/N=C/c1ccc(Cl)c(Cl)c1 is lower in “hERG current change (%, negative = inhibition) at 10uM” value: -16.2% for the first, -60% for the second.

Compared with CCCCCCC(=O)N/N=C/c1ccc(Br)cc1, CCOc1ccc(/C=N/NC(=O)CN2CCSCC2)cc1 is higher in “hERG current change (%, negative = inhibition) at 10uM” value: 1.25% for the first, 1.7% for the second.

First: CC(=O)c1ccc(OCc2cc(=O)n3ccsc3n2)cc1
Second: CCOC(=O)c1c(N)nn(C(=O)c2ccccc2F)c1-c1ccc(OC)cc1
The “hERG current change (%, negative = inhibition) at 10uM” value of the first is lower: -1.4% for the first, 3.53% for the second.

Going from C=CCN1C(=O)C(CC(=O)NCC)SC1=Nc1cc(Cl)ccc1Cl (stereo not shown) to O=C(CN1CCCCC1)N/N=C/c1ccc(Cl)cc1Cl, the “hERG current change (%, negative = inhibition) at 10uM” value falls from -2.76% to -39.1%.

First: CCOC(=O)C1=C(C)NC(=O)NC1
Second: CCN(CC)S(=O)(=O)c1cc(NC(=O)CCNC(=O)c2ccccc2Cl)ccc1C
The “hERG current change (%, negative = inhibition) at 10uM” value of the first is higher: -3.56% for the first, -11.5% for the second.

First: CC(C)(C)Nc1nc(NN)nc(NC(C)(C)C)n1
Second: O=C(Nc1ccc(C(=O)O)cc1)/C(=C\c1ccco1)NC(=O)c1ccccc1
The “hERG current change (%, negative = inhibition) at 10uM” value of the first is lower: 11.8% for the first, 21.2% for the second.

Going from Cl.O=C1c2ccccc2C(=O)N1CC#CCN1CCN(C2CCCCC2)CC1 to O=C(CN1CCCCC1)N/N=C/c1cccc(Cl)c1, the “hERG current change (%, negative = inhibition) at 10uM” value rises from -40.8% to -35.6%.

Compared with CC1CCN(CCC(=O)N/N=C/c2ccc([N+](=O)[O-])cc2)CC1, CN1CCN(CCC(=O)N/N=C/c2cc([N+](=O)[O-])ccc2O)CC1 is higher in “hERG current change (%, negative = inhibition) at 10uM” value: -70% for the first, 1.18% for the second.

First: O=C(CN1CCSCC1)N/N=C/c1ccc(Cl)cc1
Second: Cn1cccc1CC(=O)N/N=C/c1ccc([N+](=O)[O-])cc1
The “hERG current change (%, negative = inhibition) at 10uM” value of the first is lower: -12.5% for the first, -1.88% for the second.

With Nn1c(Cc2cccc3ccccc23)nnc1SCC(=O)N1CC(=O)Nc2ccccc21 the “hERG current change (%, negative = inhibition) at 10uM” value was 7.01%.
